Shown are actives, neighbours in structure and some others; about 8.6% of the full set was active somewhere.
LASV entry inh: Lassa virus entry inhibition; Lassa virus pseudotyped entry inhibition, cell-based qHTS; Potency, µM (top dose mostly 49.2 µM), for the others: top-dose activity change, negative = inhibition, actives largely listed as inhibitors; 4.1% of 18,000 active
Marburg entry: Marburg virus entry inhibition; Marburg virus pseudotype entry/binding inhibition, cell-based; Potency, µM (top dose mostly 49.2 µM), inactives show at the top dose activity change, negative = inhibition, usual class: inhibitors; 6.5% of 18,000 active
Starred values were filed as active, the others as inactive; u = inconclusive; x = no result given; ! = repeats disagree; [ ] = remark or other dose. The call rests on the fitted dose curve; tested in HEK293 cells. On the % scale 0 is the no-effect control and ±100 the full control effect; potency means the concentration at half of the fitted maximal effect.

SMILES | LASV entry inh | Marburg entry
C[C@@H]1[C@@H](c2ccccc2)Oc2c(Cl)cccc2S(=O)(=O)N1Cc1cccc(Cl)c1 | -10% | 16%
CC(C)c1ccc2c(N=Nc3ccc(S(N)(=O)=O)cc3)c(O)[nH]c2c1 | 23% | u
COc1ccc(-c2nc(-c3ccccc3)oc2NC2CCCCC2)cc1 | 12%[8.59 µM] | 31%[8.59 µM]
COC(=O)C(C)c1ccc(C(=O)c2cccs2)cc1 (centres undefined) | 0% | 4%
c1ccc2sc(C3(NCC4CC4)CCCCC3)cc2c1 | u | 14µM*
COc1cccc([C@H]2NC(=O)C[C@@H]3C[C@@H](C)[C@@H](c4cccc(OC)c4)N3C(=O)C=CC[C@@H]2C)c1 | 44%[8.59 µM] | 8%[8.59 µM]
CC#CCN1C(=O)NC(c2ccccc2)C(C(=O)OC)=C1C (centres undefined) | 8%[8.59 µM] | u
COC(=O)N1C2=C(c3ccccc3[C@@H]1CC(=O)O)[C@@H]1O[C@@H](C2)c2ccccc21 | -14%[8.59 µM] | u
Clc1ccc(C(OCCN2CCCCC2)c2ccccc2)cc1 (centres undefined) | u | 13µM*
COc1cccc(/C=C/C(=O)O)c1C(C)C | -1% | 7%
COc1cccc(C(=O)N(Cc2cc3ccc(C)cc3nc2N(C)C)C2CC2)c1OC | 5µM* | 4µM*
CN1C(=O)CC(=O)N(c2ccccc2)c2cc(Cl)ccc21 | -11% | -10%
CCOC(=O)C1=CN(CCCc2cn(Cc3ccccc3)nn2)C(=O)NC1c1ccccc1 (centres undefined) | 3%[8.59 µM] | 3%[8.59 µM]
CCN1C(=NCc2cccc(C(F)(F)F)c2)NC(c2cccc(C(F)(F)F)c2)C(C(=O)OC)=C1C (centres undefined) | -32%[8.59 µM] | -17%[8.59 µM]
CCCCN1CCC(CCC(=O)c2cc(Cl)c(N)cc2OC)CC1 | 28µM*! | 11µM*
C=C1CC[C@H](O)CC1=C/C=C1\CCC[C@]2(C)[C@@H]([C@H](C)CCCC(C)(C)O)CC[C@@H]12 | 13µM* | 12%
COC1C(O)CC(=O)OC(C)C/C=C/C=C/[C@@H](OC2CCC(N(C)C)C(C)O2)C(C)C[C@@H](CC=O)[C@@H]1O[C@H]1OC(C)[C@H](O[C@@H]2C[C@@](C)(O)C(O)C(C)O2)C(N(C)C)C1O (some centres undefined) | -20% | 6.3µM*
COC(=O)C1(C)C2CC(C)C(c3ccccc32)N1C(=O)C(F)(F)F (centres undefined) | x | -9%[8.59 µM]
CC1=C(/C=C/C(C)=C/C=C/C(C)=C/C=C/C=C(C)/C=C/C=C(C)/C=C/C(=O)[C@]2(C)CC(O)CC2(C)C)C(C)(C)CC(O)C1 (some centres undefined) | 6% | 8%
Fc1ccc(Nc2nccc(-c3c(-c4ccc(C(F)(F)F)cc4)nn4ncccc34)n2)cc1F | 6% | -5%
COc1ccc(/C=C\C(=O)Nc2ccccc2C(=O)O)cc1OC | 20µM* | 40µM*
COc1cc(C=C2CCC/C(=C\c3ccc(O)c(OC)c3)C2=O)ccc1O | 32µM* | u
CCO[C@H](c1cc(OC)cc([N+](=O)[O-])c1OC)[C@H](C)[C@@H](OC)[C@H](C)C=CCC(=O)OC | -6%[8.59 µM] | 1%[8.59 µM]
Cc1ccccc1-c1nc(NC2CCNCC2)c2ccccc2n1 | 9% | 8.9µM*
Cc1cc(F)ccc1O[C@H]1C=C[C@@H](c2ccc3c(c2)OCO3)O[C@H]1CO | 10%[8.59 µM] | 14%[8.59 µM]
SMILES | LASV entry inh | Marburg entry
CC(C)=CCN1C(=O)C2(CC(C)=C[C@@H](C)O2)c2c(Br)cccc21 (some centres undefined) | -13%[8.59 µM] | 11%[8.59 µM]
CCOC(=O)c1ccc(O)cc1 | 7% | 13%
COC(=O)N[C@@H](c1ccc2ccccc2c1)C(C(C)=O)C(=O)OC (some centres undefined) | 16%[8.59 µM] | -16%[8.59 µM]
CCc1ccc2c(c1)N(CC(C)CN(C)C)c1ccccc1S2 (centres undefined) | 18µM* | 14µM*
Oc1cccc(-c2nc(-c3ccccc3)[nH]c2-c2ccncc2)c1 | x | 7.9µM*
CC[C@@]1(O)C(=O)OCc2c1cc1n(c2=O)Cc2cc3cc(O)ccc3nc2-1 | 0.11µM* | u
N#Cc1ccc2c(c1)C[C@]1(c3ccsc3)Oc3c(c(=O)oc4ccc(F)cc34)[C@@H]2O1 | -3%[8.59 µM] | 2%[8.59 µM]
COc1cc2ncn(-c3cc(OCCc4ccccc4)c(C(N)=O)s3)c2cc1OC | 7.9µM* | u
NCc1ccc(-c2nc(-c3ccc(Cl)c(O)c3)c(-c3ccncc3)[nH]2)cc1 | 20% | u
Clc1ccc(C[n+]2cc(-c3ccccc3)n3c2CCCCC3)c(Cl)c1 | u | 8.9µM*
COC(=O)C1=C(C)C(=O)[C@]2(O)c3ccccc3N(C)[C@]12C | -18%[8.59 µM] | 18%[8.59 µM]

Screening results from PubChem.
